One assay deals with TAB165. The assay is described as follows: qHTS profiling for inhibitors of Plasmodium falciparum proliferation (AID 504749). Also: potency is read from the fitted curve at half-maximal effect. To be noted: P. falciparum in erythrocytes, SYBR Green DNA, 72 h; series mostly up to 28.7 µM. The gist of the method: (§1)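 P. falciparum-infected erythrocytes (0.3% parasitemia, 2.5% hematocrit final) were exposed to compounds for 72 h at 37 C in 5% CO2, then lysed with SYBR Green buffer overnight at room temperature; parasite DNA fluorescence was normalized to artemisinin and DMSO controls.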
(Quantitative high-throughput screening tests each substance at several concentrations.)

Another assay relates to W2. Described as above. The note with it: P. falciparum in erythrocytes, SYBR Green DNA, 72 h; series mostly up to 28.7 µM. Put shortly: as §1
In assay [1] the test system is CRL-7250. Put plainly: Cytotoxic Profiling of Annotated Libraries Using Quantitative High-Throughput Screening (AID 1296008). Also: potency is read from the fitted curve at half-maximal effect. As to max response: % is scaled to controls: 0 for no effect and ±100 for the full control effect. The note with it: Five cell lines viability, CellTiter-Glo ATP luminescence, 48-72 h; max response: stronger effect = lower value. Put shortly:
(§2)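 Compounds were pin-transferred onto cells and incubated 48 or 72 hr at 37 degree Celsius, 95% humidity. CellTiter-Glo was added, plates sat 10 min at room temperature, then ATP-coupled luminescence was imaged as the viability read-out.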

Another assay relates to HEK293. The assay is described as above. To be noted: Five cell lines viability, CellTiter-Glo ATP luminescence, 48-72 h; max response: stronger effect = lower value. Put shortly:
as §2
A general note: Cellular ATP, detected with luciferase, serves as a proxy for viable cell number.

Assay [2] concerns HaCat. The assay is described as above. To be noted: Five cell lines viability, CellTiter-Glo ATP luminescence, 48-72 h; max response: stronger effect = lower value. The gist of the method: as §2
A further assay concerns KB-3-1. Described as above. The note with it: Five cell lines viability, CellTiter-Glo ATP luminescence, 48-72 h; max response: stronger effect = lower value. Put shortly:
as §2

For another assay, the system named is NIH3T3. The description is as above. The note with it: Five cell lines viability, CellTiter-Glo ATP luminescence, 48-72 h; max response: stronger effect = lower value. The gist of the method: as §2
Assay [3] has as its system HACAT. Put plainly: qHTS assay to identify novel small-molecules to repurpose for Merkel cell carcinoma treatment (AID 1296009). The note with it: MCC and control cell lines, CellTiter-Glo viability, 72 h; at 44.8 µM (top of the series) unless noted. The gist of the method: (§3)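 Cells exposed to NPC (8-point) and MIPE (11-point) compound dilutions for 72 hr at 37 degree celsius; viability read by CellTiter-Glo luminescence, normalized to no-cell and DMSO in-plate controls.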

In assay [4] the test system is CRL-7250. The assay is described as above. The note with it: MCC and control cell lines, CellTiter-Glo viability, 72 h; at 44.8 µM (top of the series) unless noted. The gist of the method:
as §3

The subject of the next assay is HEK293T. Described as above. To be noted: MCC and control cell lines, CellTiter-Glo viability, 72 h; at 44.8 µM (top of the series) unless noted. Put shortly:
as §3

Structures are written as SMILES. Where “and” joins values, the source holds several entries; their conditions need not be identical. Equal values may be shown once. Records with an inconclusive call do not appear. Values without a mark were called inactive. Calls of active or inactive are those of the source. Calls follow the shape of the dose curve; as a rule, active = well fitted inhibition curve with a large enough effect; inconclusive = small, poorly fitted or top-dose-only effect; inactive = flat fitted curve, though single readings scatter.
Also: nearly all actives have a fitted effect of over 60% in size.

Take `Clc1cccc(SC2CCNCC2)n1`: the Potency entry in the assay on TAB165 and in the assay on W2 was “inactive” each time. The max response is -0.448% in the assay with CRL-7250 [1]; 1.87% with HEK293; -6.24% in the assay with HaCat [2]; -11.2% in the assay with KB-3-1; 4.41% with NIH3T3.
Turning to `c1ccc(N2CCNCC2)cc1`, the results for the max response in the assay on CRL-7250 [1] and in the assay with HEK293 were 4.63% and -4.08%, respectively. In addition, the result in the assay with HaCat [2], in the assay with NIH3T3 and in the assay on HACAT [3] was inactive.
Regarding `CCCCCCCCCC(=O)O[C@H]1CC[C@H]2[C@@H]3CCC4=CC(=O)CC[C@@H]4[C@H]3CC[C@]12C`, in the assay on TAB165, the Potency entry is “inactive”. Further, the molecule was classed as inactive with CRL-7250 [1] and in the assay with CRL-7250 [4]. Moreover, the max response with HaCat [2] is 4.55%; with KB-3-1, -10.4%; in the assay with NIH3T3 it was -3.4%.
For the molecule `CCCN(CCC)C(=O)Cc1c(-c2ccc(Cl)cc2)nc2ccc(Cl)cn12`, the max response in the assay with CRL-7250 [1] was 0.585%; in the assay on HaCat [2], -9.95%; with KB-3-1, -8.04%; in the assay with NIH3T3, 0.9%.
As to `COc1cc(OC)c(OC)cc1C=O`, the max response in the assay with CRL-7250 [1] is -7.23% and -7.54%; in the assay on HaCat [2], -4.25%; in the assay on KB-3-1, -7.6% and -8.54%; with NIH3T3, 2.47% and 4.91%. Further, the call in the assay on HaCat [2] and in the assay on HACAT [3] was inactive. In the assay on HEK293T, the outcome was “inactive [at 92 µM]”.
In the case of `ClCCN1CCCC1`, in the assay on CRL-7250 [1], the max response was -0.393%. Also, the outcome in the assay with HEK293, with HaCat [2], with NIH3T3, with HACAT [3] and in the assay with HEK293T was inactive.
Consider `COc1cccc2c1C(=O)c1c(O)c3c(c(O)c1C2=O)C[C@@](O)(C(=O)CO)CC3OC1CC(N2CCOC(OC)C2)C(O)C(C)O1` (stereo not given in full), for which the Potency is 16.8 nM (active) in the assay with CRL-7250 [1], 11.9 nM (active) in the assay on HEK293, 21.1 nM (active) in the assay on HaCat [2] and 6.7 nM (active) in the assay with NIH3T3.
Turning to `CCC1(c2ccccc2)C(=O)N(COC)C(=O)N(COC)C1=O`, the Potency entry in the assay with TAB165 and in the assay with W2 was “inactive” each time. Also, the max response is -1.83% in the assay on CRL-7250 [1], 3.09% in the assay on HEK293, 3.73% in the assay with HaCat [2] and -3.81% in the assay with KB-3-1. Moreover, the call with NIH3T3 was inactive.
`CC(C)(N)Cc1ccccc1Cl`: the call in the assay on CRL-7250 [1], with HEK293, in the assay with HaCat [2], in the assay on CRL-7250 [4], in the assay with HACAT [3] and in the assay on HEK293T was inactive. The max response in the assay with NIH3T3 was -1.53%.
For `CCCCCCC(=O)CCCCCC/C=C/C[C@@H](O)[C@H](O)[C@@](N)(CO)C(=O)O`, the Potency entry in the assay with TAB165 was “inactive”. Also, the max response was -1.04% in the assay with CRL-7250 [1]; -0.716% in the assay on HEK293; 4.21% and -11.8% in the assay on KB-3-1; 0.482% in the assay on NIH3T3.
For `C=CCC1(C(C)CC)C(=O)NC(=O)NC1=O` (stereo not given), the call in the assay with CRL-7250 [1], in the assay with NIH3T3 and with CRL-7250 [4] was inactive. Also, the max response with HEK293 is 4.61%; in the assay with HaCat [2], 2.69%.
As to `Clc1ccc(C(c2ccc(Cl)cc2)C(Cl)(Cl)Cl)cc1`, the Potency in the assay on W2 is 6010 nM (active). Also, the max response with CRL-7250 [1] is -9.96%; with HEK293 it was -19.8%; in the assay on HaCat [2], 1.96%; with KB-3-1, -11.6%; in the assay on NIH3T3, -6.38%.
On to `O=[N+]([O-])O[C@H]1CO[C@H]2[C@@H]1OC[C@H]2O[N+](=O)[O-]`, for which the max response was -11.3% in the assay on CRL-7250 [1], 1.42% with HEK293 and -0.157% in the assay on NIH3T3.
As to `O=P1(N(CCCl)CCCl)NCCCO1` (stereo not given), the Potency result with TAB165 and in the assay with W2 was “inactive” throughout. For the same molecule, the max response in the assay with CRL-7250 [1] is -3.83% and -4.06%; with HaCat [2], -5.79%; in the assay with KB-3-1 it was 2.64% and 7.08%; in the assay on NIH3T3 it was -16.8% and -12.6%. Further, the molecule was classed as inactive in the assay on HaCat [2] and with HACAT [3].
On to `CCC(CC)(CNC(=O)CCCO)c1cccc(OC)c1`, for which the max response with CRL-7250 [1] is 0.244%; with HEK293, -5.56%; in the assay with HaCat [2], -1.8%. The call in the assay with NIH3T3 was inactive.
Turning to `COc1cccc([C@@]2(O)CCCC[C@@H]2CN(C)C)c1`, the outcome with CRL-7250 [1], in the assay on NIH3T3 and with CRL-7250 [4] was inactive. The max response in the assay with HEK293 was -4.04%; in the assay with KB-3-1 it was 0.535%.
As to `COC(=O)C(Cl)C(=O)OC`, the max response is -1.36% in the assay with CRL-7250 [1], -12.1% with KB-3-1 and -7.3% in the assay with NIH3T3. Also, the outcome in the assay with HEK293 and with HEK293T was inactive.
On to `CCC1(CC)C(=O)C=CNC1=O`, for which the Potency entry in the assay with TAB165 and in the assay on W2 was “inactive” each time. Also, the max response in the assay on CRL-7250 [1] is -2.85%; with HEK293, 4.85%; with HaCat [2], -9.12%; with KB-3-1, -0.338%; in the assay with NIH3T3, 1.41%.
Take `Nc1ccc([As](=O)(O)O)cc1`: the Potency result in the assay with TAB165 was “inactive”. In addition, the max response is 1.05% in the assay with CRL-7250 [1], -6.15% in the assay with HEK293, -3.33% in the assay with HaCat [2] and -4.72% in the assay on KB-3-1. In addition, the molecule was classed as inactive in the assay on NIH3T3.
With `CCCOC(=O)c1cncn1C(C)c1ccccc1` (stereo not given), the max response in the assay with CRL-7250 [1] is -1.16%; in the assay with HEK293 it was 1.16%; in the assay on NIH3T3, 3.77%. The call in the assay on HaCat [2] and in the assay on HACAT [3] was inactive.
As to `NC(=O)c1cc([N+](=O)[O-])cc([N+](=O)[O-])c1`, the Potency entry in the assay with TAB165 is “inactive”. Further, the call in the assay on CRL-7250 [1] and with CRL-7250 [4] was inactive. The values for the max response with HaCat [2], in the assay with KB-3-1 and in the assay on NIH3T3 were 3.87%, -1.64% and 4.48%, respectively.
On to `C[N+]1(CCF)[C@@H]2CC[C@H]1CC(OC(=O)C(O)(c1ccccc1)c1ccccc1)C2` (stereo not given in full), for which the result with CRL-7250 [1], in the assay on HaCat [2], in the assay on NIH3T3, in the assay with CRL-7250 [4] and in the assay with HACAT [3] was inactive. For the same molecule, the max response in the assay with KB-3-1 is -9.39%.
On to `CC[N+]1(CC)CCC(OC(=O)C(O)(c2ccccc2)c2ccccc2)C1` (stereo not given), for which the max response in the assay with CRL-7250 [1] is -3.85%; with HEK293, 3.52%; in the assay with NIH3T3 it was 4.46%. In addition, the molecule was called inactive in the assay on HaCat [2] and with HACAT [3].
`Nc1nc(N)nc(NC2CC2)n1`: the Potency result with TAB165 and with W2 was “inactive” in each case. Moreover, the max response in the assay on CRL-7250 [1] is -14.4%; with HEK293, -46.2%; in the assay with KB-3-1, 8.79%; with NIH3T3 it was -2.48%.

(Values after PubChem BioAssay (NCATS).)
